# Measurements published in PubChem BioAssay (Tox21).
# Several values for one entry are separate records, joined by “and”; a condition that tells them apart may be missing. Identical values can stand only once. Results filed as inconclusive are left out. A call without a number means that no potency is given here. Some structures have more than one record in an assay (separate samples or runs), and their calls can disagree. Activity calls are given as the source filed them. Unless noted, calls follow the shape of the dose curve; as a rule, active = well fitted curve in the direction sought with a large enough effect in the repeat runs; inconclusive = weak or mixed curves; inactive = no such curve, though single readings can be large; an effect the other way counts as inactive or inconclusive.
# What was measured:
# [1] = qHTS assay to identify aromatase inhibitors - cell viability counter screen (AID 743084);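 also: cells stimulated with testosterone during compound exposure; nearly all actives have a fitted effect of over 55% in size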; also: potency is read from the fitted curve at half-maximal effect
# [2] = target: Aryl hydrocarbon receptor (Homo sapiens) (UniProt P35869); assay: qHTS assay to identify small molecule that activate the aryl hydrocarbon receptor (AhR) signaling pathway (AID 743085);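 also: HG2L7.5c1 human HepG2 liver cells with stably integrated DRE-driven firefly reporter; series mostly up to about 70 µM; nearly all actives have a fitted effect of over 15% in size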
# Method in brief: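 Luminescence (ONE-Glo) from a dioxin-responsive-element luciferase reporter in HG2L7.5c1 HepG2 cells after 24 hr compound exposure at 37C; viability measured by CellTiter-Fluor fluorescence beforehand.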
# [3] = qHTS assay to identify small molecule that activate the aryl hydrocarbon receptor (AhR) signaling pathway - cell viability counter screen (AID 743086);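 also: HepG2 liver cells carrying the AhR DRE luciferase reporter; series mostly up to about 70 µM; nearly all actives have a fitted effect of over 45% in size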
# Method in brief: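 Cytotoxicity counter screen: CellTiter-Fluor signal (30 min, 37 C) in 4000 HepG2 cells/well carrying the DRE-luciferase reporter, following 24 h compound exposure at 37 C.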
# [4] = target: Peroxisome proliferator-activated receptor gamma (Homo sapiens) (UniProt P37231); assay: qHTS assay to identify small molecule agonists of the peroxisome proliferator-activated receptor gamma (PPARg) signaling pathway (AID 743094; active = well fitted activation curve with a large enough effect in the signal ratio in the repeat runs, not every such curve was filed as active; the % refers to the signal ratio)
# Method in brief: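 Agonism was assessed in a beta-lactamase reporter system, HEK293H cells with a stably integrated UAS-bla construct under PPARg control; the 17 h treatment at 37C preceded a 1 h room-temperature FRET substrate read.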
# [5] = target: Peroxisome proliferator-activated receptor gamma (Homo sapiens) (UniProt P37231); assay: qHTS assay to identify small molecule antagonists of the peroxisome proliferator-activated receptor gamma (PPARg) signaling pathway (AID 743191; calls by dose curve; also: series mostly up to about 63 µM; nearly all actives have a fitted effect of over 30% in size)
# Method in brief: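 Beta-lactamase reporter under UAS control in HEK293H PPARg-bla cells; compound treatment 17 h at 37C. Read-out: fluorescence intensity after 1 h room-temperature incubation with LiveBLAzer B/G FRET substrate.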
# [6] = qHTS assay to identify small molecule antagonists of the peroxisome proliferator-activated receptor gamma (PPARg) signaling pathway - cell viability counter screen (AID 743194); also: nearly all actives have a fitted effect of over 55% in size
# Method in brief: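 Viability was measured as CellTiter-Glo luminescence in GeneBLAzer PPARg UAS-bla HEK293H cells. These cells had been exposed 17 h at 37 C to compounds together with rosiglitazone at 50 nM final, with the beta-lactamase readout taken in the same wells.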
# [7] = qHTS assay for small molecule agonists of the antioxidant response element (ARE) signaling pathway - cell viability counter screen (AID 743203; calls by dose curve; also: nearly all actives have a fitted effect of over 55% in size)
# Method in brief: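 ATP content via CellTiter-Glo luminescence served as the viability measure. Cells: ARE-bla HepG2, 2,000 per well. Exposure: 16 hrs, 37C/5% CO2.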
# [8] = qHTS assay for small molecule activators of the heat shock response signaling pathway - cell viability counter screen (AID 743209); also: nearly all actives have a fitted effect of over 50% in size
# Method in brief: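 Compounds dissolved in DMSO were added to overnight-plated HSE-bla HeLa cells and left 5 h at 37 C. Cell viability was quantified by luminescence using CellTiter-Glo.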
# [9] = qHTS assay for small molecule activators of the heat shock response signaling pathway (AID 743210; active = well fitted activation curve with a large enough effect in the signal ratio in the repeat runs, with a control signal flat, not every such curve was filed as active; the % refers to the signal ratio;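 also: HeLa cells with beta-lactamase reporter driven by heat shock elements; series mostly up to about 63 µM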)
# Method in brief: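 Fluorescence from a cleaved B/G FRET substrate (2.5 h, room temp) reports HSE-driven beta-lactamase in HeLa cells treated 5 h at 37 C with DMSO-dissolved compounds.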
# [10] = qHTS assay to identify small molecule agonists of the peroxisome proliferator-activated receptor delta (PPARd) signaling pathway - cell viability counter screen (AID 743211); also: nearly all actives have a fitted effect of over 55% in size
# Method in brief: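 Viability was measured as CellTiter-Glo luminescence (30 min, room temperature) in the same wells as the beta-lactamase readout. GeneBLAzer PPARd UAS-bla HEK293H cells received compound after 5 h plating and were incubated 17 h at 37 C.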
# [11] = target: Peroxisome proliferator-activated receptor delta (Homo sapiens) (UniProt Q03181); assay: qHTS assay to identify small molecule agonists of the peroxisome proliferator-activated receptor delta (PPARd) signaling pathway (AID 743212; calls by dose curve)
# Method in brief: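 Steps: seed PPARd-bla HEK293H cells; incubate 5 h, 37 C, 5% CO2; add compounds in DMSO; incubate, 37 C; add LiveBLAzer B/G FRET substrate; hold 2 h at room temperature; measure fluorescence.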
# [12] = qHTS assay to identify small molecule antagonists of the peroxisome proliferator-activated receptor delta (PPARd) signaling pathway - cell viability counter screen (AID 743213); also: nearly all actives have a fitted effect of over 50% in size
# Method in brief: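 PPARd-bla HEK293H cells (3000/well) got compound plus 300 nM L165041 agonist for 17 h at 37 C. Viability in the same wells came from CellTiter-Glo luminescence after 30 min at room temperature.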
# [13] = target: Peroxisome proliferator-activated receptor delta (Homo sapiens) (UniProt Q03181); assay: qHTS assay to identify small molecule antagonists of the peroxisome proliferator-activated receptor delta (PPARd) signaling pathway (AID 743215; active = well fitted inhibition curve with a large enough effect in the signal ratio in the repeat runs, not every such curve was filed as active; the % refers to the signal ratio;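 also: cells stimulated with agonist L165041 at 300 nM final during compound exposure; series mostly up to about 62 µM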)
# Method in brief: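 Here, a reporter line (HEK293H, beta-lactamase under a UAS) measures PPARd signaling. Compounds are tested against agonist L165041 at 300 nM final concentration over 17 h at 37 C, with fluorescence read after substrate.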
# [14] = qHTS assay to identify small molecule antagonists of the farnesoid-X-receptor (FXR) signaling pathway - cell viability counter screen (AID 743221; active = well fitted cell-killing curve with a large enough effect in the repeat runs, not every such curve was filed as active; also: nearly all actives have a fitted effect of over 50% in size)
# Method in brief: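 Cytotoxicity counter screen run in the FXR-bla reporter wells: HEK 293T cells exposed to compound with 50 uM (final) chenodeoxycholic acid for 16 h, 37 C, then viability measured by CellTiter-Glo luminescence after 30 min, room temperature.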
# [15] = qHTS assay to identify small molecule agonists of the farnesoid-X-receptor (FXR) signaling pathway - cell viability counter screen (AID 743218); also: nearly all actives have a fitted effect of over 45% in size; also: potency is read from the fitted curve at half-maximal effect
# Method in brief: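 Quantitative HTS counter screen measuring ATP-based viability via CellTiter-Glo luminescence in HEK 293T cells carrying a UAS-driven beta-lactamase reporter, after 16 h compound exposure at 37 C.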
# [16] = target: Bile acid receptor (Homo sapiens) (UniProt Q96RI1); assay: qHTS assay to identify small molecule antagonists of the farnesoid-X-receptor (FXR) signaling pathway (AID 743217; active = well fitted inhibition curve with a large enough effect in the signal ratio in the repeat runs, not every such curve was filed as active; the % refers to the signal ratio)
# Method in brief: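 Test compounds are pin-transferred onto FXR-bla HEK 293T cells, then chenodeoxycholic acid is added at 50 uM final. After 16 h at 37 °C, LiveBLAzer B/G substrate is applied for 2 h at room temperature and fluorescence read.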
# [17] = target: Vitamin D3 receptor (Homo sapiens) (UniProt P11473); assay: qHTS assay to identify small molecule agonists of the vitamin D receptor (VDR) signaling pathway (AID 743222; calls by dose curve)
# Method in brief: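 Tox21 cell reporter format: VDR-bla line, 16 h compound exposure in 5% CO2 at 37C, then fluorescence intensity after 2 h with LiveBLAzer B/G FRET substrate.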
# [18] = target: Vitamin D3 receptor (Homo sapiens) (UniProt P11473); assay: qHTS assay to identify small molecule antagonists of the vitamin D receptor (VDR) signaling pathway (AID 743223; active = well fitted inhibition curve with a large enough effect in the signal ratio in the repeat runs, not every such curve was filed as active; the % refers to the signal ratio)
# Method in brief: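 Antagonist mode: compound added to VDR-bla cells alongside agonist 1alpha,25-dihydroxyvitamin D3 (3 nM final), incubation 16 h at 37C. Read-out is LiveBLAzer FRET fluorescence, 2 h at room temperature.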
# [19] = target: Bile acid receptor (Homo sapiens) (UniProt Q96RI1); assay: qHTS assay to identify small molecule agonists of the farnesoid-X-receptor (FXR) signaling pathway (AID 743220; active = well fitted activation curve with a large enough effect in the signal ratio in the repeat runs, not every such curve was filed as active; the % refers to the signal ratio)
# Method in brief: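 FXR-UAS-bla HEK 293T cells carrying a UAS-driven beta-lactamase reporter were plated for 5 h at 37C/5% CO2, then exposed to DMSO-dissolved Tox21 10K compounds for 16 h at 37C. A LiveBLAzer B/G FRET substrate was loaded for 2 h at room temperature before fluorescence reading.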
# [20] = qHTS assay for small molecule agonists of the antioxidant response element (ARE) signaling pathway (AID 743202; active = well fitted activation curve with a large enough effect in the signal ratio in the repeat runs, not every such curve was filed as active; the % refers to the signal ratio)
# Method in brief: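 Beta-lactamase reporter activity, read as fluorescence intensity, reflects ARE/Nrf2 pathway induction in HepG2 cells after 16 h compound exposure at 37 C; substrate loading was 2 h at room temperature.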
# Chain of Peroxisome proliferator-activated receptor delta (Homo sapiens) (Q03181 whole entry, looked up): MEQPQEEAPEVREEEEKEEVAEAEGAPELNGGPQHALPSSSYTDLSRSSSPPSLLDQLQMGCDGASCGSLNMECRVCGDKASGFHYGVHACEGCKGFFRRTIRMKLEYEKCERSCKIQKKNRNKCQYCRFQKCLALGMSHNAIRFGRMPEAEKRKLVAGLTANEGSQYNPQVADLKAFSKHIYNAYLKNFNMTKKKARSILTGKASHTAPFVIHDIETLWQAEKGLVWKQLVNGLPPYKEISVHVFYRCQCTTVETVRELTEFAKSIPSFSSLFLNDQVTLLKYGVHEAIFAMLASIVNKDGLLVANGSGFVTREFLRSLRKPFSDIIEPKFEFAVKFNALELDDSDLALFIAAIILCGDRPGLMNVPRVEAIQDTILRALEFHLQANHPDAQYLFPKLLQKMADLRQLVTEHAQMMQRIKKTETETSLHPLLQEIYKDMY
# Chain of Vitamin D3 receptor (Homo sapiens) (P11473 whole entry, looked up): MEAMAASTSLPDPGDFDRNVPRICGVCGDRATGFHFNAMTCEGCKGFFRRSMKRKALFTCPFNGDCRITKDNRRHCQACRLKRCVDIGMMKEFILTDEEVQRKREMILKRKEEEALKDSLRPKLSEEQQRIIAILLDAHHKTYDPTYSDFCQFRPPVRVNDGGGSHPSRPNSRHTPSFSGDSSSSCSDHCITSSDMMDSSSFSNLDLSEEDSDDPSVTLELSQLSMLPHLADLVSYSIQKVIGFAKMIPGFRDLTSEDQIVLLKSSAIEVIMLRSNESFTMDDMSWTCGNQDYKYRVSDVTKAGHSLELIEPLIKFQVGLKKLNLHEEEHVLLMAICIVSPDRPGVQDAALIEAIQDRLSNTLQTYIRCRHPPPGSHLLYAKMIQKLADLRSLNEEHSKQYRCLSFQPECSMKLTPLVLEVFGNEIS
# Chain of Peroxisome proliferator-activated receptor gamma (Homo sapiens) (P37231 whole entry, looked up): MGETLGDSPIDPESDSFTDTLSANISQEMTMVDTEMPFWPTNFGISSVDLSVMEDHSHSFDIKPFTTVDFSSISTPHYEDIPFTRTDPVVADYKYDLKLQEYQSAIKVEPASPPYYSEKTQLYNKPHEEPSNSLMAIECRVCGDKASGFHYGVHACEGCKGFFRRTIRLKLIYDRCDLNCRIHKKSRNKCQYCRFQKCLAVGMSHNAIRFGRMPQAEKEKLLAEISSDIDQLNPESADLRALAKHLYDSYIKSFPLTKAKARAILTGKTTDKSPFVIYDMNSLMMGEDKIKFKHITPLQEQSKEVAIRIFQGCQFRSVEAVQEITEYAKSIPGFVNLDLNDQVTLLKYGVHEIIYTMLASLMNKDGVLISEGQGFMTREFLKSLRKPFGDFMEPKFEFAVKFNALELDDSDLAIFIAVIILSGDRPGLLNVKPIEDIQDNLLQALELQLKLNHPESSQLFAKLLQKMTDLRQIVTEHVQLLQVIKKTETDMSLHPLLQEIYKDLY
# Chain of Bile acid receptor (Homo sapiens) (Q96RI1 whole entry, looked up): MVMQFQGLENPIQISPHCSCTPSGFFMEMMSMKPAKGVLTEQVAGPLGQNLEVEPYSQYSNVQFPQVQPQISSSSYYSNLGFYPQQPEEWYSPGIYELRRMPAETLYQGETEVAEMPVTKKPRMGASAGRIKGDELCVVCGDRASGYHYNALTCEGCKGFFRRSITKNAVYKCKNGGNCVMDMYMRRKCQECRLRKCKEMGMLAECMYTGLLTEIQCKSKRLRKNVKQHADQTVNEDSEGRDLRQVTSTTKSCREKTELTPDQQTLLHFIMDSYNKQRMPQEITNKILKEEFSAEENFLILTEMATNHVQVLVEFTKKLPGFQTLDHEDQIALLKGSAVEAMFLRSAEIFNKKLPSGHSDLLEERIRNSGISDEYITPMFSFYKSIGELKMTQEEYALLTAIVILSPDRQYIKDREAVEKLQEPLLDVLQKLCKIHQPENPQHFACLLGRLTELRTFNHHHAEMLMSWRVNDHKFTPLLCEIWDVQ
# Chain of Aryl hydrocarbon receptor (Homo sapiens) (P35869 whole entry, looked up): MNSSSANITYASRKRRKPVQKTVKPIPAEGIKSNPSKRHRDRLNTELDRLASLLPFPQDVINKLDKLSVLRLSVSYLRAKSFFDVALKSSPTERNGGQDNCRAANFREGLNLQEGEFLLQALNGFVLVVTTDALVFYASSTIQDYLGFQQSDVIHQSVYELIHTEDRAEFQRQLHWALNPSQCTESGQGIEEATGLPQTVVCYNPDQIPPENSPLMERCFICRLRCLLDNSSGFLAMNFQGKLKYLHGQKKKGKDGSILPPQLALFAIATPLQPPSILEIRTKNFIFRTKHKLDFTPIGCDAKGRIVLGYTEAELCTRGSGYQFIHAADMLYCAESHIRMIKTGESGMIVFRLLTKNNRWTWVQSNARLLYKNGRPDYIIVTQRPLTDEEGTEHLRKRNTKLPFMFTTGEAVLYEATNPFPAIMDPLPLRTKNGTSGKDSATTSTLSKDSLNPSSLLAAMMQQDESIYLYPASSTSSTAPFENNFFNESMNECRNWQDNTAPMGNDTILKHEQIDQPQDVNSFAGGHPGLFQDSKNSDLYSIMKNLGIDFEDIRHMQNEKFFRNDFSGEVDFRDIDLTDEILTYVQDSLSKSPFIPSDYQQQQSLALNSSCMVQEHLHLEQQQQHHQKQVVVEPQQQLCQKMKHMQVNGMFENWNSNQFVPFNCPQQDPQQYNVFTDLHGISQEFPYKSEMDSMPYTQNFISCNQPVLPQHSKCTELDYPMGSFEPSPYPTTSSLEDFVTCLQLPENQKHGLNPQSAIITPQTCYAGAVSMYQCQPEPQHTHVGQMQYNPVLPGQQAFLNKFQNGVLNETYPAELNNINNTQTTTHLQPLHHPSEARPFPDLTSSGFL
Structure (SMILES),Potency [1],Potency [2],outcome [3],outcome [4],outcome [5],outcome [6],outcome [7],outcome [8],Potency [9],outcome [10],outcome [11],outcome [12],Potency [13],Potency [14],Potency [15],outcome [16],outcome [17],outcome [18],outcome [19],Potency [20]
Cc1cccc(O)c1,inactive,inactive,inactive,inactive,inactive,inactive,inactive,inactive,inactive,inactive,inactive,inactive,inactive,inactive,–,–,–,–,–,–
CC(=O)c1ccccc1,inactive,inactive,inactive,inactive,inactive,inactive,inactive,inactive,inactive,inactive,inactive,–,inactive,–,inactive,–,–,–,–,–
CCCCCC1=CCCC1=O,inactive,inactive,inactive,inactive,inactive,inactive,inactive,inactive,inactive,inactive,inactive,–,inactive,inactive,–,inactive,inactive,inactive,–,–
CC(=O)CC(=O)Nc1ccccc1,inactive,inactive,inactive,inactive,inactive,inactive,inactive,inactive,inactive,inactive,inactive,–,inactive,inactive,inactive,inactive,inactive,inactive,inactive,–
O=C(O)[C@H](O)[C@@H](O)[C@H](O)[C@H](O)CO,inactive,inactive,inactive,inactive,inactive,inactive,inactive,inactive,inactive,inactive,inactive,inactive,inactive,inactive,inactive,–,inactive,inactive,–,–
CC(=O)Nc1cccc(O)c1,inactive,inactive,inactive,inactive,inactive,inactive,inactive,inactive,inactive,inactive,–,–,–,–,inactive,–,–,–,–,inactive
CCCCCCCCCCCCCCO,inactive,inactive,inactive,inactive,inactive,inactive,inactive,inactive,inactive,inactive,–,inactive,–,–,–,–,inactive,inactive,–,inactive
c1c[nH]cn1,inactive,inactive,inactive,inactive,inactive,inactive,inactive,inactive,inactive,inactive,inactive,–,inactive,–,inactive,–,inactive,inactive,–,–
CCC(O)OC(O)CC (configuration not stated),inactive,inactive,inactive,inactive,inactive,inactive,inactive,inactive,inactive,inactive,–,inactive,–,inactive,–,–,inactive,inactive,–,inactive
Cc1ccc2oc(=O)ccc2c1,inactive,inactive,inactive,inactive,inactive,inactive,inactive,inactive,inactive,inactive,inactive,inactive,inactive,–,inactive,inactive,inactive,inactive,–,–
Cc1occc(=O)c1O,inactive,inactive,inactive,inactive,inactive,inactive,inactive,inactive,inactive,inactive,–,–,–,–,inactive,–,inactive,inactive,–,inactive
CC[C@H](C)C(=O)O[C@H]1C[C@@H](C)C=C2C=C[C@H](C)[C@H](CC[C@@H]3C[C@@H](O)CC(=O)O3)[C@H]21,inactive and 62 µM (active),inactive,inactive,inactive,inactive,inactive,inactive,–,inactive,–,inactive,inactive,inactive,–,62.5 µM (active) and inactive,inactive,inactive,–,–,–
O=C1CCC(N2C(=O)c3ccccc3C2=O)C(=O)N1 (configuration not stated),inactive,inactive,inactive,inactive,inactive,inactive,inactive,inactive,inactive,inactive,inactive,–,inactive,inactive,–,–,–,–,–,–
CC1CCC(C(C)C)C(O)C1 (configuration not stated),inactive,inactive,inactive,inactive,inactive,inactive,inactive,inactive,–,inactive,inactive,inactive,inactive,inactive,inactive,inactive,inactive,inactive,–,inactive
O=C(O)c1ccccc1C(c1ccc(O)cc1)c1ccc(O)cc1,inactive,inactive,inactive,inactive,inactive,–,inactive,inactive,inactive,inactive,inactive,inactive,inactive,–,inactive,–,–,–,–,–
CC(C)(N)CO,inactive,inactive,inactive,inactive,inactive,inactive,inactive,inactive,inactive,inactive,inactive,inactive,inactive,inactive,–,inactive,inactive,inactive,–,–
CCCCCC(N)=O,inactive,inactive,inactive,inactive,inactive,inactive,inactive,inactive,inactive,inactive,inactive,inactive,inactive,–,inactive,–,inactive,inactive,–,–
O=c1[nH]c(=O)n([C@H]2C[C@H](O)[C@@H](CO)O2)cc1Br,inactive,inactive,inactive,inactive,inactive,inactive,inactive,inactive,inactive,inactive,inactive,inactive,–,–,inactive,inactive,inactive,inactive,–,–
O=S1(=O)CC=CC1,inactive,inactive,inactive,inactive,inactive,inactive,inactive,inactive,inactive,inactive,inactive,–,inactive,inactive,–,–,inactive,inactive,–,–
